15 sequences from article PMC8384837, “Expanding the binding specificity for RNA recognition by a PUF domain” can be followed below.

What all share (assay): yeast three-hybrid, YBZ-1, SC-Leu-His + 0.5 mM 3-AT, 4 days
Conditions in all cases: tags: N-Gal4 AD-HA kept; label: inside an RPR1-promoter hybrid RNA with tandem MS2 sites; ssRNA

Test [1] concerns the target PUM1 PUF domain R2-RKS (Homo sapiens, UniProt Q14671 828-1176, N899R;Y900K;Q903S). In short, it runs like this:
(§1)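 Pumilio-1 PUF domain libraries, randomized at the three base-contacting residues of each repeat, were co-expressed with matching RNA elements from a centromeric plasmid in strain YBZ-1, which carries a LexA–MS2 coat fusion and a HIS3 reporter. Transformants grew for four days on SC-Leu (input) or on SC-Leu-His + 0.5 mM 3-AT (selection), and the repeat regions were PCR-amplified and Illumina-sequenced. The interaction score is the log change in variant frequency from input to selection. That logarithm is base 2, with a pseudocount of 1 where a variant was absent.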

For test [2], the target named is T1, PUM1 PUF domain R6-IWQ (Homo sapiens, UniProt Q14671 828-1176, N1043I;Y1044W).
T1 sequence: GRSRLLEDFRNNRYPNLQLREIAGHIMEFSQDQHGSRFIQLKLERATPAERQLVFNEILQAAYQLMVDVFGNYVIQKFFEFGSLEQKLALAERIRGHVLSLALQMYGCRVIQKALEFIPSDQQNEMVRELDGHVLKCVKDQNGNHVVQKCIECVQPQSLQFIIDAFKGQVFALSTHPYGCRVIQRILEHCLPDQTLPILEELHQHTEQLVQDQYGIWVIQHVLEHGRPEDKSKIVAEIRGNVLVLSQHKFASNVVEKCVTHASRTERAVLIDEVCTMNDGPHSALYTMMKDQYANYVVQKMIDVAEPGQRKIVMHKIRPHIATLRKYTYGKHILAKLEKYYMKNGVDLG
The method, boiled down:
as §1

In test [3] the target is PUM1 PUF domain R3-IYV (Homo sapiens, UniProt Q14671 828-1176, C935I;R936Y;Q939V). The method, boiled down: as §1
In test [4] the target is PUM1 PUF domain R3-WYR (Homo sapiens, UniProt Q14671 828-1176, C935W;R936Y;Q939R). In short, it runs like this: as §1
In test [5] the target is PUM1 PUF domain R3-LRV (Homo sapiens, UniProt Q14671 828-1176, C935L;Q939V). The method, boiled down: as §1
Test [6] has as its target PUM1 PUF domain R8-RHR (Homo sapiens, UniProt Q14671 828-1176, N1122R;Y1123H;Q1126R). In short, it runs like this: as §1
The target in test [7] is PUM1 PUF domain R8-RMR (Homo sapiens, UniProt Q14671 828-1176, N1122R;Y1123M;Q1126R). In short, it runs like this: as §1
In test [8] the target is PUM1 PUF domain R8-RHA (Homo sapiens, UniProt Q14671 828-1176, N1122R;Y1123H;Q1126A). In short, it runs like this:
as §1

The target of test [9] is PUM1 PUF domain R2-CWP (Homo sapiens, UniProt Q14671 828-1176, N899C;Y900W;Q903P). In short, it runs like this: as §1
Test [10] concerns the target PUM1 PUF domain R3-RPW (Homo sapiens, UniProt Q14671 828-1176, C935R;R936P;Q939W). The method, boiled down:
as §1

The target in test [11] is PUM1 PUF domain R3-NPG (Homo sapiens, UniProt Q14671 828-1176, C935N;R936P;Q939G). In short, it runs like this:
as §1

Test [12] deals with PUM1 PUF domain R7-VRR (Homo sapiens, UniProt Q14671 828-1176, S1079V;N1080R;E1083R). The method, boiled down:
as §1

The target of test [13] is PUM1 PUF domain R5-DHN (Homo sapiens, UniProt Q14671 828-1176, C1007D;R1008H;Q1011N). The method, boiled down: as §1
Test [14] concerns the target PUM1 PUF domain R4-EYL (Homo sapiens, UniProt Q14671 828-1176, N971E;H972Y;Q975L). The method, boiled down: as §1
Test [15] addresses PUM1 PUF domain R4-SRT (Homo sapiens, UniProt Q14671 828-1176, N971S;H972R;Q975T). The method, boiled down:
as §1

Test [16] deals with PUM1 PUF domain R5-RFE (Homo sapiens, UniProt Q14671 828-1176, C1007R;R1008F;Q1011E). The method, boiled down:
as §1

For test [17], the target named is PUM1 PUF domain R5-KRI (Homo sapiens, UniProt Q14671 828-1176, C1007K;Q1011I). The method, boiled down: as §1
The target in test [18] is PUM1 PUF domain R5-RVM (Homo sapiens, UniProt Q14671 828-1176, C1007R;R1008V;Q1011M). The method, boiled down: as §1
Test [19] has as its target PUM1 PUF domain R1-QTK (Homo sapiens, UniProt Q14671 828-1176, S863Q;R864T;Q867K). In short, it runs like this: as §1
In test [20] the target is PUM1 PUF domain R1-RFQ (Homo sapiens, UniProt Q14671 828-1176, S863R;R864F). The method, boiled down:
as §1

PUM1 PUF domain R4-EYL, sequence (Q14671 828-1176 N971E/H972Y/Q975L): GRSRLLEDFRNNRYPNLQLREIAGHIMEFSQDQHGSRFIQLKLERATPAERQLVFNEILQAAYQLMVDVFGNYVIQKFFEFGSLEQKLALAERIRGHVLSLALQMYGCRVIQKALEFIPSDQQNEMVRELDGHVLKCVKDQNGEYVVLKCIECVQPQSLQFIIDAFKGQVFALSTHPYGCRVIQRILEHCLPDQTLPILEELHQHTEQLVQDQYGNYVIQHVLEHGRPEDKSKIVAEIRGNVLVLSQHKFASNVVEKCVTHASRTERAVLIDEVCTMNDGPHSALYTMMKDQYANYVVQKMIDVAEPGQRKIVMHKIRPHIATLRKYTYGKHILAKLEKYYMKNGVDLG
PUM1 PUF domain R4-SRT, sequence (Q14671 828-1176 N971S/H972R/Q975T): as the sequence (Q14671 828-1176 N971E/H972Y/Q975L) above, with E144S, Y145R, L148T counted along it
PUM1 PUF domain R2-RKS, sequence (Q14671 828-1176 N899R/Y900K/Q903S): as the sequence (Q14671 828-1176 N971E/H972Y/Q975L) above, with N72R, Y73K, Q76S, E144N, Y145H, L148Q counted along it
PUM1 PUF domain R1-QTK, sequence (Q14671 828-1176 S863Q/R864T/Q867K): as the sequence (Q14671 828-1176 N971E/H972Y/Q975L) above, with S36Q, R37T, Q40K, E144N, Y145H, L148Q counted along it
PUM1 PUF domain R2-CWP, sequence (Q14671 828-1176 N899C/Y900W/Q903P): as the sequence (Q14671 828-1176 N971E/H972Y/Q975L) above, with N72C, Y73W, Q76P, E144N, Y145H, L148Q counted along it
PUM1 PUF domain R1-RFQ, sequence (Q14671 828-1176 S863R/R864F): as the sequence (Q14671 828-1176 N971E/H972Y/Q975L) above, with S36R, R37F, E144N, Y145H, L148Q counted along it

As to “GGCUAGAACUAGUGGAUCCCCCGGCGCCCGGCGGCUCGAGCCCGGGUAAGUGUAAAGAGUCUGCAUGCCGCCGGGCGCCAUGCCUGCAGGUCGACUCUAGAAAACAUG”, in [1], the binding signal is 4.33 log2 enrichment (interaction score).
In the case of “GGCUAGAACUAGUGGAUCCCCCGGCGCCCGGCGGCUCGAGCCCGGGUAAGUGAAAAUAGUCUGCAUGCCGCCGGGCGCCAUGCCUGCAGGUCGACUCUAGAAAACAUG”, in test [2], the binding signal is 4.87 log2 enrichment (interaction score).
As to “GGCUAGAACUAGUGGAUCCCCCGGCGCCCGGCGGCUCGAGCCCGGGUAAGUGUAAGUAGUCUGCAUGCCGCCGGGCGCCAUGCCUGCAGGUCGACUCUAGAAAACAUG”, the binding signal in [3] was 4.55 log2 enrichment (interaction score); in test [4], 2.45 log2 enrichment (interaction score); in test [5], 3.77 log2 enrichment (interaction score).
Consider “GGCUAGAACUAGUGGAUCCCCCGGCGCCCGGCGGCUCGAGCCCGGGUAAGCGUAAAUAGUCUGCAUGCCGCCGGGCGCCAUGCCUGCAGGUCGACUCUAGAAAACAUG”, for which the binding signal in test [6] was 6.54 log2 enrichment (interaction score); in test [7], 3.05 log2 enrichment (interaction score); in test [8] it was 4.75 log2 enrichment (interaction score).
Turning to “GGCUAGAACUAGUGGAUCCCCCGGCGCCCGGCGGCUCGAGCCCGGGUAAGUGUAAAAAGUCUGCAUGCCGCCGGGCGCCAUGCCUGCAGGUCGACUCUAGAAAACAUG”, in test [9], the binding signal is 6.72 log2 enrichment (interaction score).
For the sequence “GGCUAGAACUAGUGGAUCCCCCGGCGCCCGGCGGCUCGAGCCCGGGUAAGUGUAAUUAGUCUGCAUGCCGCCGGGCGCCAUGCCUGCAGGUCGACUCUAGAAAACAUG”, the binding signal is 2.58 log2 enrichment (interaction score) in [4], 2.6 log2 enrichment (interaction score) in test [10], 1.41 log2 enrichment (interaction score) in [5] and 2.86 log2 enrichment (interaction score) in test [11].
With “GGCUAGAACUAGUGGAUCCCCCGGCGCCCGGCGGCUCGAGCCCGGGUAAGUUUAAAUAGUCUGCAUGCCGCCGGGCGCCAUGCCUGCAGGUCGACUCUAGAAAACAUG”, the binding signal in [12] is 2.18 log2 enrichment (interaction score).
In the case of “GGCUAGAACUAGUGGAUCCCCCGGCGCCCGGCGGCUCGAGCCCGGGUAAGUGUGAAUAGUCUGCAUGCCGCCGGGCGCCAUGCCUGCAGGUCGACUCUAGAAAACAUG”, the binding signal in test [13] was 2.35 log2 enrichment (interaction score).
In the case of “GGCUAGAACUAGUGGAUCCCCCGGCGCCCGGCGGCUCGAGCCCGGGUAAGUGUAUAUAGUCUGCAUGCCGCCGGGCGCCAUGCCUGCAGGUCGACUCUAGAAAACAUG”, the binding signal in test [14] was 3.34 log2 enrichment (interaction score); in test [15], 2.14 log2 enrichment (interaction score).
For “GGCUAGAACUAGUGGAUCCCCCGGCGCCCGGCGGCUCGAGCCCGGGUAAGUGUCAAUAGUCUGCAUGCCGCCGGGCGCCAUGCCUGCAGGUCGACUCUAGAAAACAUG”, the binding signal in test [16] was 4.53 log2 enrichment (interaction score); in [17], 4.51 log2 enrichment (interaction score); in test [18] it was 2.54 log2 enrichment (interaction score).
For “GGCUAGAACUAGUGGAUCCCCCGGCGCCCGGCGGCUCGAGCCCGGGUAAGUGUAAAUCGUCUGCAUGCCGCCGGGCGCCAUGCCUGCAGGUCGACUCUAGAAAACAUG”, the binding signal in [19] was 2.31 log2 enrichment (interaction score); in [20] it was 5.82 log2 enrichment (interaction score).
As to “GGCUAGAACUAGUGGAUCCCCCGGCGCCCGGCGGCUCGAGCCCGGGUAAGUGUUAAUAGUCUGCAUGCCGCCGGGCGCCAUGCCUGCAGGUCGACUCUAGAAAACAUG”, the binding signal in [13] was 2.22 log2 enrichment (interaction score).
Take “GGCUAGAACUAGUGGAUCCCCCGGCGCCCGGCGGCUCGAGCCCGGGUAAGUGUAAACAGUCUGCAUGCCGCCGGGCGCCAUGCCUGCAGGUCGACUCUAGAAAACAUG”: the binding signal in test [1] was 0.34 log2 enrichment (interaction score).
On to “GGCUAGAACUAGUGGAUCCCCCGGCGCCCGGCGGCUCGAGCCCGGGUAAGUGUAAAUAGUCUGCAUGCCGCCGGGCGCCAUGCCUGCAGGUCGACUCUAGAAAACAUG”, for which the binding signal in [14] is 4.64 log2 enrichment (interaction score); in test [3] it was 2.65 log2 enrichment (interaction score); in [6], 5.61 log2 enrichment (interaction score); in test [7], 1.55 log2 enrichment (interaction score); in [13], 3.41 log2 enrichment (interaction score); in test [8], 3.38 log2 enrichment (interaction score). For the same sequence, the binding signal in test [15] was 3.46 log2 enrichment (interaction score).
For “GGCUAGAACUAGUGGAUCCCCCGGCGCCCGGCGGCUCGAGCCCGGGUAAGUGUACAUAGUCUGCAUGCCGCCGGGCGCCAUGCCUGCAGGUCGACUCUAGAAAACAUG”, in test [14], the binding signal was 1.81 log2 enrichment (interaction score).
